Drawing on ChEMBL document CHEMBL1961873, “Compounds: GSK PKIS; Assays: Nanosyn kinase panel” (2012), this text covers inhibition for 31 molecules.

“And” between values parts separate entries of the source, which are not always exact repeats. Equal values may be shown once.

The target in one experiment is CDK3/Cyclin E (Homo sapiens) (UniProt P24864+Q00526). As to conditions: at 1 µM.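 Note: each figure is a mean percent inhibition of the CDK3/cyclin E complex.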
Chain of CDK3/Cyclin E (Homo sapiens) (P24864 whole entry, looked up): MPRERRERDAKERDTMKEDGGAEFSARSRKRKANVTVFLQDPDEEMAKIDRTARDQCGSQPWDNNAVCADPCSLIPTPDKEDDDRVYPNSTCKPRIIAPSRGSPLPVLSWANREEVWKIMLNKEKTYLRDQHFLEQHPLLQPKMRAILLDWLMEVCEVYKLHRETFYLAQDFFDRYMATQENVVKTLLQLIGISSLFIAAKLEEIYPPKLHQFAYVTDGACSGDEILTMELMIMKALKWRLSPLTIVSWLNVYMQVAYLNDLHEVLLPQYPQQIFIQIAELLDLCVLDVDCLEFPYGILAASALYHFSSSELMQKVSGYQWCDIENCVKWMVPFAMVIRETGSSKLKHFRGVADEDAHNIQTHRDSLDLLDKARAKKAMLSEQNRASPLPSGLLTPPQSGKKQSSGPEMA
Chain of CDK3/Cyclin E (Homo sapiens) (Q00526 whole entry, looked up): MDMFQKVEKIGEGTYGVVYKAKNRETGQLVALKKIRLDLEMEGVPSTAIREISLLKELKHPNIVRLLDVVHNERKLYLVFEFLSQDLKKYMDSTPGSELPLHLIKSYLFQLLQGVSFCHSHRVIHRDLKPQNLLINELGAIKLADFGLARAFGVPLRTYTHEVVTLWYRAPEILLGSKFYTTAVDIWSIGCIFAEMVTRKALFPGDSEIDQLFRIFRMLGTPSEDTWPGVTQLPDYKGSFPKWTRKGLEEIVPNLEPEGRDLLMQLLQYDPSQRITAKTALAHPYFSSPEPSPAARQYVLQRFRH
For orientation: inhibition means the change of the read-out against control, counted positive when it falls. In the case of `CS(=O)(=O)Nc1ccc(-c2cc(-c3ccccc3)cc(C(N)=O)c2N)cc1`, the inhibition was -1.91%.

Consider `COc1cccc(Nc2nccc(-c3cnn4ncccc34)n2)c1`, for which the inhibition is 91.4%.

As to `CS(=O)(=O)CCNCc1ccc(-c2ccc3ncnc(Nc4ccc(OCc5ccccc5)cc4)c3c2)o1`, the inhibition is -0.81%.

For `CC(C)c1ccc(-c2cc(-c3c[nH]nc3-c3ccccn3)ccn2)cc1`, the inhibition is -1.28%.

For the molecule `FC(F)(F)CNc1nccc(-c2cnn3ncccc23)n1`, the inhibition was determined as 11.2%.

As for `Cc1nnc(-c2cccc(-c3ccc(C(=O)NCC4CC4)cc3)c2)o1`, the inhibition was -0.73%.

Turning to `COc1ccc(-c2nn3ncccc3c2-c2ccnc(Nc3ccc(F)c(F)c3)n2)cc1`, the inhibition came out at 0.42%.

For `O=C(Nc1n[nH]c2nnc(-c3cccnc3)cc12)C1CC1`, the inhibition amounted to 81.4%.

For the molecule `NS(=O)(=O)c1ccc(N/N=C2\C(=O)Nc3cccc(CCc4ccncc4)c32)cc1`, the inhibition is 63.6%.

As to `CNC(=O)c1cncc(/C=C/c2ccccc2C)c1`, the inhibition amounted to 0.23%.

For `NS(=O)(=O)c1ccc(N/N=C2\C(=O)Nc3ccc(C(=O)NCc4ccncc4)cc32)cc1`, the inhibition turned out to be 96.3%.

Consider `CCS(=O)(=O)c1ccc(OC)c(Nc2ncc(-c3cccc(F)c3)o2)c1`, for which the inhibition was -2.15%.

Regarding `COc1cccc(-n2ncc3c(N/N=C/c4ccc(C(=O)NCCN(C)C)cc4)ncnc32)c1`, the inhibition turned out to be 50.1%.

Regarding `COC(=O)Nc1nc2ccc(Oc3ccc(NC(=O)Nc4cc(C(F)(F)F)ccc4F)cc3)cc2s1`, the inhibition is -0.71%.

With `Cn1c(-c2nonc2N)nc2cnccc21`, the inhibition turned out to be 2.12%.

As to `CCN1CCC(C(=O)Nc2n[nH]c3nnc(-c4cccc(F)c4F)cc23)CC1`, the inhibition came to 16.7%.

For another experiment, the target named is Cyclin-dependent kinase 4 (Homo sapiens) (UniProt P11802). As to conditions: at 0.1 µM.
Chain of Cyclin-dependent kinase 4 (Homo sapiens) (P11802 whole entry): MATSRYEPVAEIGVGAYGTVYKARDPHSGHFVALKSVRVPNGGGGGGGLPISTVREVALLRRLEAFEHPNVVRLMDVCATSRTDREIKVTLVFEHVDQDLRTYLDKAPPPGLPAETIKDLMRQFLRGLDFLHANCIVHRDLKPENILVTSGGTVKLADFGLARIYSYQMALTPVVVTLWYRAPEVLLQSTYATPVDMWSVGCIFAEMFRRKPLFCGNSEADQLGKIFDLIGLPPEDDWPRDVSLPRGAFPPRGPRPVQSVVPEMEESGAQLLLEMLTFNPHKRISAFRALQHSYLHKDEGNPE
As for `Cc1cc(O)cc(C)c1/C=C/c1cncc(C(N)=O)c1`, the inhibition was 2.84%.

Regarding `CC1=C(C(=O)Nc2ccc3[nH]ncc3c2)C(c2ccc(F)cc2)N=C(c2ccc(C(F)(F)F)nc2)N1` (configuration not stated), the inhibition is 2.27%.

Consider `COc1c(C(N)=O)cc(-c2ccc(Cl)cc2)cc1-c1ccc(S(N)(=O)=O)cc1`, for which the inhibition was 3.98%.

With `Cc1cc(O)cc(C)c1/C=C/c1cncc(C(=O)OC(C)(C)C)c1`, the inhibition stood at 2.59%.

On to `COc1ccc(Nc2ncc(-c3ccccc3)o2)cc1OC`, for which the inhibition turned out to be 5.15%.

`Fc1ccc(Nc2nccc(-c3c(-c4ccc(C(F)(F)F)cc4)nn4ncccc34)n2)cc1F`: the inhibition was 2.28%.

`O=C(O[C@H]1CN[C@H](C#Cc2cc3ncnc(Nc4ccc(OCc5cccc(F)c5)c(Cl)c4)c3s2)C1)N1CCOCC1`: the inhibition was 2.11%.

On to `COc1ccc2ncn(-c3cc(O[C@H](C)c4ccccc4C(F)(F)F)c(C(N)=O)s3)c2c1`, for which the inhibition was found to be 0.47%.

As for `CNC(=O)c1ncccc1Nc1nc(Nc2cc3c(cc2OC)CCCN3C(=O)CN(C)C)nc2[nH]ccc12`, the inhibition was 5.18%.

Consider `COc1ccccc1-c1cc(/C=C2\C(=O)Nc3ncc(Br)cc32)cc(Br)c1O`, for which the inhibition amounted to 5.08%.

Turning to `c1cnn2ncc(-c3ccnc(NCCCN4CCOCC4)n3)c2c1`, the inhibition was found to be 2.24%.

`CCCNc1cccc(-n2ncc3c(N/N=C/c4ccncc4)ncnc32)c1`: the inhibition is 0.2%.

With `OCCCNc1nccc(-c2c(-c3ccc(F)cc3)nn3cc(C(F)(F)F)ccc23)n1`, the inhibition came out at 0.94%.

Regarding `CS(=O)(=O)Nc1ccc(-c2ccc3c(NC(=O)C4CC4)n[nH]c3c2)cc1`, the inhibition came to 2.19%.

`CN1CCC(C(=O)Nc2n[nH]c3nc(-c4ccc(O)cc4)c(Br)cc23)CC1`: the inhibition was 48% and 51.8%.

With `CS(=O)(=O)Nc1ccc(-c2cc(-c3ccccc3)cc(C(N)=O)c2N)cc1`, the inhibition worked out at 0.62%.

In the case of `COc1cccc(Nc2nccc(-c3cnn4ncccc34)n2)c1`, the inhibition is 56.5%.

Consider `CS(=O)(=O)CCNCc1ccc(-c2ccc3ncnc(Nc4ccc(OCc5ccccc5)cc4)c3c2)o1`, for which the inhibition stood at 1.16%.

Regarding `CC(C)c1ccc(-c2cc(-c3c[nH]nc3-c3ccccn3)ccn2)cc1`, the inhibition turned out to be 1.25%.

For the molecule `FC(F)(F)CNc1nccc(-c2cnn3ncccc23)n1`, the inhibition is 2.33%.

Regarding `Cc1nnc(-c2cccc(-c3ccc(C(=O)NCC4CC4)cc3)c2)o1`, the inhibition is 1.46%.

In the case of `COc1ccc(-c2nn3ncccc3c2-c2ccnc(Nc3ccc(F)c(F)c3)n2)cc1`, the inhibition stood at 0.25%.

In the case of `O=C(Nc1n[nH]c2nnc(-c3cccnc3)cc12)C1CC1`, the inhibition came out at 13.7%.

In the case of `NS(=O)(=O)c1ccc(N/N=C2\C(=O)Nc3cccc(CCc4ccncc4)c32)cc1`, the inhibition worked out at 14%.

Regarding `CNC(=O)c1cncc(/C=C/c2ccccc2C)c1`, the inhibition is 1.9%.

As to `NS(=O)(=O)c1ccc(N/N=C2\C(=O)Nc3ccc(C(=O)NCc4ccncc4)cc32)cc1`, the inhibition was found to be 14%.

On to `CCS(=O)(=O)c1ccc(OC)c(Nc2ncc(-c3cccc(F)c3)o2)c1`, for which the inhibition was 2.69%.

Consider `COc1cccc(-n2ncc3c(N/N=C/c4ccc(C(=O)NCCN(C)C)cc4)ncnc32)c1`, for which the inhibition came out at 40.6%.

Consider `COC(=O)Nc1nc2ccc(Oc3ccc(NC(=O)Nc4cc(C(F)(F)F)ccc4F)cc3)cc2s1`, for which the inhibition came to 0.7%.

Regarding `Cn1c(-c2nonc2N)nc2cnccc21`, the inhibition is 1.95%.

Regarding `CCN1CCC(C(=O)Nc2n[nH]c3nnc(-c4cccc(F)c4F)cc23)CC1`, the inhibition stood at 5.92%.
